The source made the active and inactive calls.

In test [1] the test system is PRMT1 (protein arginine N-methyltransferase 1). The experiment in a line: PRMT1 binders on small-molecule microarrays, primary screen, biochemical, small-molecule microarray, 635 nm fluorescence (AID 1088).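 Also: binding of Prmt1 protein to compounds spotted on small-molecule microarray slides.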 To be noted: small-molecule microarray binding, higher = more signal.
A short description of test [2]: yeast growth modulation, basal conditions, primary screen, YJM789 clinical isolate, OD600, 24 h (AID 1089).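 Also: growth of clinical yeast isolate S. cerevisiae YJM 789 seeded 1000 cells per well; test concentration not given here.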 The conditions noted are these: S. cerevisiae YJM789 growth, higher = more signal, called active from +8 up or from −8 down.
Test [3] can be described thus: fission yeast growth modulation, primary screen, strain 972, OD600, 24 h, no modulator (AID 1090).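 Also: basal condition with compound alone and no growth modifier present; test concentration not given here.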 To be noted: S. pombe 972 growth, higher = more signal, called active from +8 up or from −8 down.
Test [4] is described as follows: S. cerevisiae growth modulation with rapamycin, primary screen, strain BY4716, OD600, 96 h (AID 1091). Also: test concentration not given here. To be noted: higher = more signal, called active from +8 up or from −8 down.
In test [5] the target is Torsin-1A-interacting protein 2 (Homo sapiens) (UniProt Q8NFQ8). Briefly: LULL1 binders on small-molecule microarray, primary screen, cell lysate, human LULL1 lysate, 635/667 nm fluorescence (AID 1092).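 Also: probe is lysate of COS7 cells overexpressing human LULL1; score merges per-feature 667 nm fluorescence with signal-to-noise.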 The conditions noted are these: hLULL1 lysate binding, 635 nm fluorescence, higher = more signal.
Test [6] is described as follows: E. coli growth modulation, two-sided OD650, primary screen, E. coli filamentation project, strain DRC41, 24 h (AID 1093).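 Also: MC1000 strain lacking acrAB efflux and sulA so SOS filamentation is blocked; test concentration not given here.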 The conditions noted are these: OD650, 24 h, higher = more signal, called active from +8 up or from −8 down.
Test [7] is described as follows: small-molecule microarray binders of probe aLefty2, primary screen, biochemical, biotinylated probe, 635/667 nm fluorescence (AID 1094).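 Also: score merges spot fluorescence near 667 nm with spot signal-to-noise ratio.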 To be noted: higher = more signal.
In test [8] the test system is Noggin (protein binding on small-molecule microarray). The experiment in a line: Noggin binders on small-molecule microarray, primary screen, biochemical, 635/667 nm fluorescence (AID 1095).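 Also: score merges 667 nm feature fluorescence with signal to noise over triplicate slides.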 To be noted: 635 nm fluorescence, higher = more signal.
In test [9] the target is Neurogenic locus notch homolog protein 3 (Homo sapiens) (UniProt Q9UM47). Briefly: NOTCH3 binders on small-molecule microarray, primary screen, biochemical, 635/667 nm fluorescence (AID 1096). To be noted: NOTCH3 binding, 635 nm fluorescence, higher = more signal.
Test [10] in a line: small-molecule microarray binders of probe aEGFR, primary screen, biochemical, biotinylated probe, 635/667 nm fluorescence (AID 1097).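 Also: probe is a biotinylated anti-EGFR antibody binding compounds printed on slides; score combines fluorescence near 667 nm and signal to noise of each spot.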 The conditions noted are these: higher = more signal.

Sequence of Neurogenic locus notch homolog protein 3 (Homo sapiens) (Q9UM47 whole entry, looked up): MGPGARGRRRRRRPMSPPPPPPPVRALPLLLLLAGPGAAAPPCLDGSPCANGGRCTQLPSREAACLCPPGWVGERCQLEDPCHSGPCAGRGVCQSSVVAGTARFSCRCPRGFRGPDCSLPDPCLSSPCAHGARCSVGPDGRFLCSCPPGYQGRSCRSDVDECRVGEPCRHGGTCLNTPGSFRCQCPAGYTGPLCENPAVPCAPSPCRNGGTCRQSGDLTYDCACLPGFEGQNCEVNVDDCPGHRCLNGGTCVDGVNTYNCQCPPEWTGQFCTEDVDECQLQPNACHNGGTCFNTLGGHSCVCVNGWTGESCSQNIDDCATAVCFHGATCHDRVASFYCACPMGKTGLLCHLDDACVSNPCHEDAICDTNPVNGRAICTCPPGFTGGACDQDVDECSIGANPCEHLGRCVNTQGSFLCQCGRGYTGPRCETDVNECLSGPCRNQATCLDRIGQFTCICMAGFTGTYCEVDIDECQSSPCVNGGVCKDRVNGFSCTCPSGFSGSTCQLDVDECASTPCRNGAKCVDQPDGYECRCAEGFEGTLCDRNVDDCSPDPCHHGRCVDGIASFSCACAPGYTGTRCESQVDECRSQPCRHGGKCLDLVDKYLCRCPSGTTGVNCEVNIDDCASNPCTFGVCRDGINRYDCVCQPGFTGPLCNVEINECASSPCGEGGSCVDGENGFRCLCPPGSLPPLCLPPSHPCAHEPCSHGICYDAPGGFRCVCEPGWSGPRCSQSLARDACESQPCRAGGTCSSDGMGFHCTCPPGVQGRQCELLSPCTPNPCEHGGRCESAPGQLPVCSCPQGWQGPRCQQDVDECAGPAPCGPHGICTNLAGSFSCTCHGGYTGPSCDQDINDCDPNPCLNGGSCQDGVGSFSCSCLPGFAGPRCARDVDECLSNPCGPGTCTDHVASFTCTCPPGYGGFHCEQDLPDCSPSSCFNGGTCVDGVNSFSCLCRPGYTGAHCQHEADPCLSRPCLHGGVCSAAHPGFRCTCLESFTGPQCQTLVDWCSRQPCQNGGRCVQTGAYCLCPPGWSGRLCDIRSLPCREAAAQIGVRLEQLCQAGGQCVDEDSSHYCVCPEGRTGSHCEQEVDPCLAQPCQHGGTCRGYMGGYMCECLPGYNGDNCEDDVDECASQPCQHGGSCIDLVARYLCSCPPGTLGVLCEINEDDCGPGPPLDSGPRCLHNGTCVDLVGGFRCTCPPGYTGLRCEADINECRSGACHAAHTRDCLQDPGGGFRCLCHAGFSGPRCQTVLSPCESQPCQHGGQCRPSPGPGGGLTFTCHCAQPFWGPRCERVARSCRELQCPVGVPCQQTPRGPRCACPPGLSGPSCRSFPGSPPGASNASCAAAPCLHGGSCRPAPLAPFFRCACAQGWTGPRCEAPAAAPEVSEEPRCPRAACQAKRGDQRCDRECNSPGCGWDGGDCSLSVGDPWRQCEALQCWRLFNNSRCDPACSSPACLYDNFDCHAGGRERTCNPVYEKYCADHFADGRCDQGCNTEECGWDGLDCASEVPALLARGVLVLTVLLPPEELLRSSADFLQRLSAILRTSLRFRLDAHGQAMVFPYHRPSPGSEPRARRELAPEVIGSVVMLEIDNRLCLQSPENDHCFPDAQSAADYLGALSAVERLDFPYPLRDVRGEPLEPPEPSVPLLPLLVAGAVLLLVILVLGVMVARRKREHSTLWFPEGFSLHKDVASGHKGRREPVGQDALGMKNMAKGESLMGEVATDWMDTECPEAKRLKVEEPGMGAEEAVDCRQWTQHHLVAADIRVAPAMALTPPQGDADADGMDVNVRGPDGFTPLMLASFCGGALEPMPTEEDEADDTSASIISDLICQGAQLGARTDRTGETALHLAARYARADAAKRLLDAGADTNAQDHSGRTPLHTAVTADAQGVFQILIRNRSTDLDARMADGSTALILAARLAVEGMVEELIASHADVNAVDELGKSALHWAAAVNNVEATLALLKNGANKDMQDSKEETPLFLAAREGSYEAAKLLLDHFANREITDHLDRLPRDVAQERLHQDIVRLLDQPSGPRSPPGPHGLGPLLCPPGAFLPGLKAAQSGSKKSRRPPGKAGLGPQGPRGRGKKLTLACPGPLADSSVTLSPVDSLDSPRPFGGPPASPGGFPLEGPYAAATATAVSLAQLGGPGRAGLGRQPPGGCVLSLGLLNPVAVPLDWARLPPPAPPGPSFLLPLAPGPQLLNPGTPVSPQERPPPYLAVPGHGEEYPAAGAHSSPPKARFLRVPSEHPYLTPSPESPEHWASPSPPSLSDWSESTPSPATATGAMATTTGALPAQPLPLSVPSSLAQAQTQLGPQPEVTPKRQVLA
Sequence of Torsin-1A-interacting protein 2 (Homo sapiens) (Q8NFQ8 whole entry, looked up): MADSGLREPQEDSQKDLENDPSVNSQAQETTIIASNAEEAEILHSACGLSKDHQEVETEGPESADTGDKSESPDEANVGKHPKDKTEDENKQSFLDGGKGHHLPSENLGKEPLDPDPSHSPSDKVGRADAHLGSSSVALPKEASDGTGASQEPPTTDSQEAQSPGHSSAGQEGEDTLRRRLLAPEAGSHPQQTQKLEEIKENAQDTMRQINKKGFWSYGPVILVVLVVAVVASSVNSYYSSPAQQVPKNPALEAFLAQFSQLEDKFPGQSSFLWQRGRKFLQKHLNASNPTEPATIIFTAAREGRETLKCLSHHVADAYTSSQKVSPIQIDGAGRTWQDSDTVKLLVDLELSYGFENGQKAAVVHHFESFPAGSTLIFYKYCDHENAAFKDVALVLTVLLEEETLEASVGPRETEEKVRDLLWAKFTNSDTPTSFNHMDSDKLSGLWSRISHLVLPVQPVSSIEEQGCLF

Consider `Cc1ccc(S[C@]2(C(=O)NCCCN(C)C)CC(=O)N(C3Cc4ccccc4C3)[C@@H]2c2ccc(CO)cc2I)cc1`, for which the composite z-score in test [1] was 0.961; in test [5], 1.14; in test [7], -0.035; in [8], -0.978; in [9] it was -0.105; in [10], -0.0828. The z-score in [2] is -0.471 (inactive); in test [3], -2.87 (inactive); in test [4], 1.32 (inactive); in test [6] it was -0.42 (inactive).
As to `CN(C)CCCCNC(=O)[C@H]1C[C@H]2C(=O)NCC(=O)N2[C@H]1c1ccc(O)cc1`, the composite z-score in test [1] was 0.784; in test [5], 1.21; in test [7], -0.189; in test [8], 0.15; in test [9] it was 0.408; in [10] it was -0.139. The z-score was 0.873 (inactive) in test [2], 0.981 (inactive) in test [3], 0.144 (inactive) in test [4] and 0.187 (inactive) in test [6].
With `[N-]=[N+]=NCc1ccccc1[C@@H]1OC(c2ccc(OCCCO)cc2)=N[C@]1(Cc1ccccc1N=[N+]=[N-])C(=O)O`, the composite z-score in test [1] was 1.48; in [5], 3.13; in test [7], 0.515; in [8], -0.0626; in [9], 1.11; in test [10], 0.439. Also, the z-score in test [2] is -0.282 (inactive); in test [3] it was -1.64 (inactive); in test [4], -0.794 (inactive); in test [6], -0.0956 (inactive).
Turning to `COc1ccc([Si](C)(C)[C@@H]2[C@@H](CC(=O)N(CCO)Cc3ccccc3)O[C@]3(C(=O)N(Cc4ccc(I)cc4)c4ccccc43)[C@H]2C)cc1`, the composite z-score in test [1] was 1.55; in test [5], -0.0159; in [7] it was 0.408; in [8], 1.63; in [9], 1.12; in [10], 0.338. Also, the z-score in [2] was 0.383 (inactive); in test [3] it was 1.53 (inactive); in [4] it was 2.57 (inactive); in [6], 1.26 (inactive).
In the case of `CC(C)(C)N1CC=CC23O[C@@H]4C=CCOC(=O)[C@@H]4[C@H]2C(=O)N(CCO)[C@@H]3C1=O` (stereo not given in full), the composite z-score is 0.717 in [1]; 1.34 in test [5]; -0.284 in test [7]; -1.6 in test [8]; -0.337 in test [9]; -0.205 in [10]. In addition, the z-score in test [2] was 0.573 (inactive); in [3] it was -0.0445 (inactive); in test [4], 0.514 (inactive); in [6], -0.594 (inactive).
Consider `COCCCN1C(=O)[C@@]2(c3ccc([N+](=O)[O-])cc3)CC(=O)N(CC34CC5CC(CC(C5)C3)C4)[C@@H]2c2ccc(CO)cc21`, for which the composite z-score in test [1] was 1.27; in test [5], 2.07; in test [7], -0.159; in test [8], 0.432; in test [9] it was -0.182; in test [10], -0.115. For the same compound, the z-score in [2] was 0.222 (inactive); in test [3], 0.432 (inactive); in test [4], -1.33 (inactive); in [6], -0.0011 (inactive).
For `C[C@@H]1NC(=O)C([C@@H](C)OCc2ccccc2)NC(=O)[C@@]23C(=O)N[C@@H](Cc4ccccc4)C2[C@H](C)[C@@]2(C)O[C@H]2C3/C=C/C/C=C\CNC1=O` (stereo not given in full), the composite z-score in [1] is -0.448; in [5], -0.327; in test [7], -0.205; in test [8], -0.0322; in test [9], 0.177; in test [10], -0.109. Also, the z-score is 0.35 (inactive) in test [2], -0.258 (inactive) in test [3], 0.186 (inactive) in test [4] and -1.07 (inactive) in test [6].
Consider `CCCc1cc2c(n1CCc1ccc(Cl)cc1)C(C)C1CN(C(=O)c3ccccc3)C(C)(C(=O)OC)C21` (stereo not given), for which the composite z-score in test [1] was 0.396; in [5], 3.31; in test [7], 0.342; in test [8], -1.01; in test [9] it was 1.04; in test [10], 0.131. The z-score was 0.318 (inactive) in test [2], -0.29 (inactive) in [3], 1.03 (inactive) in [4] and -2.17 (inactive) in [6].
Regarding `COCCOC(=O)N1C(=O)[C@@]2(c3cc(C#CCNC(N)=O)ccc31)[C@H](C(=O)Nc1nc3ccccc3s1)[C@H]1C(=O)O[C@H](c3ccccc3)[C@H](c3ccccc3)N1[C@@H]2c1ccccc1OCCO`, the composite z-score was 1.56 in test [1]; 1.11 in test [5]; 0.146 in test [7]; 1.14 in test [8]; 0.907 in [9]; 0.359 in [10]. Further, the z-score is 0.236 (inactive) in test [2], 1.81 (inactive) in test [3], 3.17 (inactive) in [4] and 1.17 (inactive) in test [6].
Regarding `COc1ccc(CCNC(=O)[C@@H]2c3ccccc3C(=O)N(Cc3ccccc3OC)[C@H]2c2ccc(CO)cc2)cc1`, the composite z-score was 1.53 in [1]; 2.62 in [5]; -0.172 in test [7]; 0.0564 in test [8]; 0.852 in test [9]; -0.105 in test [10]. In addition, the z-score in test [2] is -1.23 (inactive); in test [3] it was 0.294 (inactive); in test [4], -0.323 (inactive); in test [6], -0.1 (inactive).
Regarding `COC(=O)[C@@]1(Cc2ccc(F)cc2)[C@H]2c3cc(C(=O)N4CCCC4)n(Cc4cc(F)cc5c4OCOC5)c3C[C@H]2CN1C(=O)c1ccccc1`, the composite z-score in test [1] was determined as 0.272; in [5] it was 0.423; in [7], 0.299; in test [8], 0.739; in test [9], 1.12; in test [10], 0.36. Besides, the z-score was 0.494 (inactive) in test [2], 1.57 (inactive) in test [3], 3.33 (inactive) in test [4] and -0.0269 (inactive) in [6].
Turning to `C=CCN1C(=O)[C@@]2(O[C@@H](CCn3cc([C@H](O)c4ccccc4)nn3)[C@H]([Si](C)(C)c3ccc(OC)cc3)[C@H]2C)c2cc(N3C(=O)c4cccc5cccc3c45)ccc21`, the composite z-score in [1] is 0.183; in test [5], 1.5; in test [7], -0.189; in [8] it was -0.684; in test [9], -0.193; in test [10], -0.199. The z-score in test [2] was 0.584 (inactive); in test [3] it was 1.18 (inactive); in test [4] it was 1.31 (inactive); in test [6], -0.76 (inactive).
As to `COC(=O)[C@@]1(Cc2ccccc2)[C@H]2c3cc(C(=O)N(C)C)n(CCO)c3C[C@H]2CN1C(=O)c1ccccc1`, the composite z-score in [1] was 0.805; in test [5], 4.04; in [7], 0.381; in test [8], -0.779; in test [9], 1.02; in test [10] it was 0.418. Besides, the z-score in [2] is 0.136 (inactive); in test [3] it was 0.612 (inactive); in test [4], 0.26 (inactive); in test [6], -0.508 (inactive).
With `O=C(NCCN1CCOCC1)[C@@H]1c2ccccc2C(=O)N(Cc2ccccc2C(F)(F)F)[C@H]1c1ccc(CO)cc1`, the composite z-score in [1] is 1.56; in [5], 1.81; in test [7], -0.525; in [8], -0.982; in test [9], -0.842; in test [10] it was -0.403. Moreover, the z-score in test [2] is -0.451 (inactive); in test [3], -0.539 (inactive); in test [4] it was -0.705 (inactive); in test [6], 0.75 (inactive).

These data come from PubChem BioAssay.
